Data published in PubChem BioAssay (Tox21).
Inconclusive results are not listed. Active and inactive are the calls of the source. Unless noted, calls come from the whole dose curve; as a rule, active = well fitted curve in the direction sought with a large enough effect in the repeat runs; inconclusive = weak or mixed curves; inactive = no such curve, though single readings can be large; an effect the other way counts as inactive or inconclusive.

Assays:
[1] = target: Progesterone receptor (Homo sapiens) (UniProt P06401); test: qHTS assay to identify small molecule agonists of the progesterone receptor (PR) signaling pathway (AID 1346784; calls by dose curve; note: nearly all actives have a fitted effect of over 30% in size; note: potency is the fitted concentration of half-maximal effect)
Progesterone receptor (Homo sapiens), sequence (P06401 whole entry, looked up): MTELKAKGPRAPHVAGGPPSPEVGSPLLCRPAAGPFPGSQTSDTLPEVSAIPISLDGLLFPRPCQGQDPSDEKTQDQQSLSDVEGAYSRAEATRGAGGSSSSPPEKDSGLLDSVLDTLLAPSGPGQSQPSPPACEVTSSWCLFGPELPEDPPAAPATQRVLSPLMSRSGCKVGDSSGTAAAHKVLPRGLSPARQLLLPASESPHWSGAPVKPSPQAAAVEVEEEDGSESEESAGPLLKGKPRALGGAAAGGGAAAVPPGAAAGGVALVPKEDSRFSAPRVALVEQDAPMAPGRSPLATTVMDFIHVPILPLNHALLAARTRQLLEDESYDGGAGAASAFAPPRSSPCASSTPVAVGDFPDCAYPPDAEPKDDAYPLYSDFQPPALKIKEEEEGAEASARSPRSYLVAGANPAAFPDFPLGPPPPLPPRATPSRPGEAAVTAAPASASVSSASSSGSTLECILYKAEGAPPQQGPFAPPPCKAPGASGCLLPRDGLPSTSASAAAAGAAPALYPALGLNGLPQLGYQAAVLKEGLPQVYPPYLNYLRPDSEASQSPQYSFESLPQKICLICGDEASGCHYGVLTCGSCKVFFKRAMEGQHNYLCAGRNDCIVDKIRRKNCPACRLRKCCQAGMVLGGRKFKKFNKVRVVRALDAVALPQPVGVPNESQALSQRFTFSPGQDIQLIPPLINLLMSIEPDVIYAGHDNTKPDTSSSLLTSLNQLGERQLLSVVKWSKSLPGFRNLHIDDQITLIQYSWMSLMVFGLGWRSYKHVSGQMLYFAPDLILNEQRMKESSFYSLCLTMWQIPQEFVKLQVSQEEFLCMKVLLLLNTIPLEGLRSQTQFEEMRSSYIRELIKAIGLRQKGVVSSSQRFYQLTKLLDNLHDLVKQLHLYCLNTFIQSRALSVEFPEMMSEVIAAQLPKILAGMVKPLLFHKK
In short: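 PR-UAS-bla HEK 293T cells (beta-lactamase reporter under UAS) in 2% charcoal-stripped FBS, dosed with 23 nL compound after 6 hr, incubated 16hr at 37C. LiveBLAzer B/G FRET substrate added, fluorescence read after 2 hours.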

[2] = qHTS assay to identify small molecule antagonists of the progesterone receptor (PR) signaling pathway - cell viability counter screen (AID 1346798); note: series mostly up to about 92 µM; nearly all actives have a fitted effect of over 50% in size
In short: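 PR-UAS-bla HEK293T cells, 3,000/well in 2% charcoal-stripped FBS medium, dosed with compounds plus R5020 agonist and incubated 16 h at 37C. Viability then measured in the same wells by CellTiter-Glo luminescence after 30 min at RT.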

[3] = qHTS assay to identify small molecule agonists of the progesterone receptor (PR) signaling pathway - cell viability counter screen (AID 1346799; calls by dose curve; note: nearly all actives have a fitted effect of over 45% in size; note: potency is the fitted concentration of half-maximal effect)
In short: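 Counter screen in the PR-UAS-bla HEK293T wells (2% charcoal-stripped FBS, 16 h compound exposure at 37 C) after the bla read. CellTiter-Glo added, 30 min at room temperature, luminescence read as cell viability.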

[4] = qHTS assay to identify small molecule antagonists of the TGF-beta/Smad signaling pathway - cell viability counter screen (AID 1346824); note: nearly all actives have a fitted effect of over 50% in size
In short: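 SBE-bla HEK 293T cells were plated overnight at 37 C, then given compounds in DMSO plus TGF-beta1 (added as 0.25 ng/mL solution) for 5 hr. After the bla read, CellTiter-Glo was added to the same wells and luminescence read after 30 min at room temperature.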

[5] = qHTS assay to identify small molecule agonists of the TGF-beta/Smad signaling pathway - cell viability counter screen (AID 1346829); note: top concentration of the series differs between compounds; nearly all actives have a fitted effect of over 45% in size
In short: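 Compound-treated SBE-bla HEK 293T cells (5 hr, 37 C) were assessed for viability with CellTiter-Glo in parallel with the reporter read.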

[6] = qHTS assay to identify small molecule agonists of the TGF-beta/Smad signaling pathway (AID 1346859; active = well fitted activation curve with a large enough effect in the signal ratio in the repeat runs, not every such curve was filed as active; the % refers to the signal ratio; note: series mostly up to about 77 µM)
In short: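 SBE-bla HEK293T cells plated overnight, then compound exposure for 5 h at 37 C. Beta-lactamase reporter read with LiveBLAzer B/G FRET substrate after 2 h at room temperature, fluorescence at 405 nm excitation, 460/530 nm emission.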

[7] = target: Thyrotropin-releasing hormone receptor (Homo sapiens) (UniProt P34981); test: qHTS assay to identify small molecule antagonists of the thyrotropin-releasing hormone receptor (TRHR) signaling pathway (AID 1346877; active = well fitted inhibition curve with a large enough effect in the repeat runs, not every such curve was filed as active; note: series mostly up to about 51 µM)
Thyrotropin-releasing hormone receptor (Homo sapiens), sequence (P34981 whole entry, looked up): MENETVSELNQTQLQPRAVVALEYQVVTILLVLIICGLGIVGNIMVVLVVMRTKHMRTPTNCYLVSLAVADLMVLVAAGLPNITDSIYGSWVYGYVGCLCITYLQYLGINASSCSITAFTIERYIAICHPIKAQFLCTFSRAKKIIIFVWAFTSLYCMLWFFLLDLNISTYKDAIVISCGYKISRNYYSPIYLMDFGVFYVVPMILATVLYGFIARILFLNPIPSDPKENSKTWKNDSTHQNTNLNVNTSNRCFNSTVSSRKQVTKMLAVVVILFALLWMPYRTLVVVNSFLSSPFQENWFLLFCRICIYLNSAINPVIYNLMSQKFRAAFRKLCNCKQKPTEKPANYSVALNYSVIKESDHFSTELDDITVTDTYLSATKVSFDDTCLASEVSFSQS
In short: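 Intracellular calcium fluorescence, read kinetically every second over 3 min, reports TRH-evoked signalling in HEK293 cells carrying TRHR. Test compounds were added 5 min ahead of a 1 nM TRH challenge.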

[8] = target: Thyrotropin-releasing hormone receptor (Homo sapiens) (UniProt P34981); test: qHTS assay to identify small molecule agonists of the thyrotropin-releasing hormone receptor (TRHR) signaling pathway (AID 1346891; calls by dose curve; note: series mostly up to about 58 µM)
In short: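 HEK293 cells expressing TRHR plated 18 h at 37 C/5% CO2, calcium dye-loaded 2 h at 37 C, then compound added (agonist mode); kinetic calcium fluorescence read 3 min at 1 s intervals; 15 concentrations in triplicate.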

[9] = Human pregnane X receptor (PXR) small molecule agonists, qHTS cell viability counter screen (AID 1346977); note: nearly all actives have a fitted effect of over 50% in size; note: potency is the fitted concentration of half-maximal effect
In short: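 PXR-Luc HepG2 cells (2,000/well, 5% charcoal-stripped FBS) preincubated 5 hr, then exposed to compounds 24 hr at 37 C. Viability read in the same wells by CellTiter-Fluor fluorescence, reagent added at 23 hr, 1 hr incubation.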

[10] = target: Progesterone receptor (Homo sapiens) (UniProt P06401); test: qHTS assay to identify small molecule antagonists of the progesterone receptor (PR) signaling pathway (AID 1346795; active = well fitted inhibition curve with a large enough effect in the signal ratio in the repeat runs, not every such curve was filed as active; the % refers to the signal ratio; note: potency is the fitted concentration of half-maximal effect)
In short: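 PR-UAS-bla HEK293T cells with beta-lactamase reporter under UAS control, in 2% charcoal-stripped FBS, treated with compounds plus 1 nM promegestone (R5020, final) for 16 hr at 37C. Read-out: FRET beta-lactamase substrate fluorescence after 2 hr at room temperature.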
% is set by controls: 0 for no effect and ±100 for the full control effect.

CC1CCCO1 (stereo not drawn)
inactive: Potency [1] | Potency [2] | Potency [3] | outcome [4] | Potency [5] | Potency [6] | outcome [7] | outcome [8] | Potency [9]

CNCc1ccc(NC(=O)c2c[nH]c3c2C(=O)CCC3)cc1
inactive: Potency [1] | Potency [10] | outcome [4] | Potency [6] | outcome [7] | outcome [8]

Oc1ccc2c(c1)Cc1ccccc1-2
inactive: Potency [1] | Potency [2] | outcome [4] | Potency [6] | outcome [7] | outcome [8] | Potency [9]

CCN(CC)c1cccc(O)c1
inactive: Potency [1] | Potency [2] | outcome [4] | Potency [5] | outcome [7] | outcome [8] | Potency [9]

CCC(Cl)CC(Cl)C(Cl)C(Cl)C(Cl)C(C)Cl (stereo not drawn)
inactive: activation [1] -2.07% [at 19 µM] | activity change, negative = inhibition [10] -4% [at 18.9 µM] | viability change, negative = cytotoxic [4] -12.4% [at 15.8 µM] | activity change, negative = cytotoxicity [5] 0% [at 15.8 µM] | activity, negative = inhibition [7] 0.125% [at 10.5 µM] | activation [8] 0.352% [at 11.8 µM] | activity change, negative = cytotoxicity [9] -5.6% [at 19 µM]

O=C(NS(=O)(=O)/C=C/c1ccccc1)c1ccc(F)cc1Cl
inactive: Potency [1] | Potency [2] | outcome [4] | Potency [5] | Potency [6] | outcome [7] | outcome [8] | Potency [9]

CCCCCCCC/C=C/C(=O)O
inactive: Potency [1] | Potency [3] | outcome [4] | Potency [5] | Potency [6] | outcome [7] | outcome [8] | Potency [9]

COc1ccc(-n2nc(C(F)F)cc2-c2ccc(S(C)=O)cc2)cc1 (stereo not drawn)
inactive: Potency [1] | Potency [2] | outcome [4] | Potency [5] | outcome [7] | outcome [8] | Potency [9]

CCCCCCCCCCCC(=O)OCC(O)CO (stereo not drawn)
inactive: Potency [1] | Potency [10] | outcome [4] | Potency [5] | outcome [7] | outcome [8] | Potency [9]

CN(C)CC/C=C1\c2ccccc2Sc2ccc(Cl)cc21
inactive: Potency [1] | outcome [4] | Potency [5] | Potency [6] | outcome [7] | outcome [8]
active: Potency [10] 21.1 µM | Potency [9] 29.8 µM

O=C(Nc1ccc(C(=O)O)c(O)c1)c1ccccc1
inactive: Potency [1] | Potency [10] | outcome [4] | outcome [7] | outcome [8] | Potency [9]

CC1=C2[C@@H]([C@H](C)CC[C@H]2/C=C(\C)C(=O)O)[C@H](O)C1
inactive: Potency [1] | Potency [2] | Potency [3] | outcome [4] | Potency [5] | Potency [6] | Potency [9]

CNS(=O)(=O)c1cc(C(=O)N2CCC(CCN3C4CCC3CC(n3c(C)nc5ccccc53)C4)(c3cccc(F)c3)CC2)c(Cl)cc1F (stereo not drawn)
active: Potency [3] 5.45 µM
inactive: Potency [1] | outcome [4] | Potency [5]

CCCCCCCCCCCCCOS(=O)(=O)O
inactive: Potency [1] | Potency [10] | Potency [5] | Potency [9]

O=C1[C@@H]2[C@H]3CC[C@H](C3)[C@@H]2C(=O)N1CCCCN1CCN(c2ncccn2)CC1
inactive: Potency [1] | Potency [10] | outcome [4] | Potency [5] | Potency [6] | Potency [9]

C/C(C=O)=C\c1ccccc1
inactive: Potency [1] | Potency [10] | outcome [4] | Potency [5] | Potency [6] | outcome [7] | outcome [8] | Potency [9]

C[C@@H]1C[C@H]2[C@@H]3CCC4=CC(=O)C=C[C@]4(C)[C@@]3(F)[C@@H](O)C[C@]2(C)[C@@]1(O)C(=O)COP(=O)(O)O
inactive: Potency [1] | Potency [2] | Potency [3] | outcome [4] | Potency [5] | Potency [6] | outcome [7] | outcome [8] | Potency [9]

CC(C)N=C=NC(C)C
inactive: Potency [1] | Potency [10] | Potency [3] | outcome [4] | Potency [6] | outcome [7] | outcome [8] | Potency [9]

CC(C)(C)NCC(O)COc1cccc2c1C[C@H](O)[C@H](O)C2 (stereo partly drawn)
inactive: Potency [1] | Potency [10] | Potency [3] | outcome [4] | Potency [6] | Potency [9]

CNc1c2c(nn1C)CCCC2
inactive: Potency [1] | Potency [10] | outcome [4] | Potency [5] | Potency [6] | outcome [7] | outcome [8] | Potency [9]

O=C(CCS)OCC(COC(=O)CCS)(COC(=O)CCS)COC(=O)CCS
inactive: Potency [1] | Potency [10] | outcome [4] | Potency [5] | Potency [6] | outcome [7] | outcome [8] | Potency [9]

COc1ccc(/C=C/C(=O)c2ccc(OC)cc2OC)cc1
inactive: Potency [1] | outcome [4] | Potency [6] | outcome [7] | outcome [8] | Potency [9]

CC(CO)(CO)C(=O)O
inactive: Potency [1] | Potency [3] | outcome [4] | Potency [5] | Potency [6] | Potency [9]

Cc1ccc(Nc2c(F)cccc2Cl)c(CC(=O)O)c1
inactive: Potency [1] | outcome [4] | outcome [7] | outcome [8] | Potency [9]

CCOC(=O)c1ccc(NC(=O)CN2CCCCC2)cc1
inactive: Potency [2] | outcome [4] | Potency [5] | Potency [6] | Potency [9]

O=C(c1ccccc1)C1CCC1
inactive: Potency [1] | outcome [4] | Potency [5] | Potency [6] | outcome [7] | outcome [8] | Potency [9]

CC(=O)OCC(=O)[C@@]1(OC(C)=O)[C@@H](C)C[C@H]2[C@@H]3C[C@H](F)C4=CC(=O)C=C[C@]4(C)[C@@]3(F)[C@@H](O)C[C@@]21C
active: Potency [1] 0.237 µM
inactive: outcome [4] | Potency [9]

Cc1cc(CCCOc2c(C)cc(-c3noc(C(F)(F)F)n3)cc2C)on1
inactive: Potency [1] | Potency [3] | outcome [4] | Potency [5] | Potency [6] | outcome [7] | outcome [8] | Potency [9]

c1ccc(CCCc2ccncc2)cc1
inactive: outcome [4] | Potency [5] | outcome [7] | outcome [8] | Potency [9]
